# Numbering of substitutions follows the chain as printed.
# What was measured:
# Experiment in all cases: yeast three-hybrid, YBZ-1, SC-Leu-His + 0.5 mM 3-AT, 4 days
# Conditions in all cases: tags: N-Gal4 AD-HA kept; label: inside an RPR1-promoter hybrid RNA with tandem MS2 sites; ssRNA
# [1] = molecular target: PUM1 PUF domain R2-CGI (Homo sapiens, UniProt Q14671 828-1176, N899C;Y900G;Q903I)
# In short: (§1)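 Matching RNA elements and Pumilio-1 PUF domain libraries, randomized at the three base-contacting residues of every repeat, were co-expressed from a centromeric plasmid in strain YBZ-1 (LexA–MS2 coat fusion, HIS3 reporter). The repeat regions were PCR-amplified and Illumina-sequenced from cells grown four days on SC-Leu (input) or SC-Leu-His + 0.5 mM 3-AT (selection). The interaction score is the log change in variant frequency from input to selection. It is computed in log2, with a pseudocount of 1 for absent variants.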
# [2] = molecular target: T1, PUM1 PUF domain R6-RYL (Homo sapiens, UniProt Q14671 828-1176, N1043R;Q1047L)
# T1 sequence: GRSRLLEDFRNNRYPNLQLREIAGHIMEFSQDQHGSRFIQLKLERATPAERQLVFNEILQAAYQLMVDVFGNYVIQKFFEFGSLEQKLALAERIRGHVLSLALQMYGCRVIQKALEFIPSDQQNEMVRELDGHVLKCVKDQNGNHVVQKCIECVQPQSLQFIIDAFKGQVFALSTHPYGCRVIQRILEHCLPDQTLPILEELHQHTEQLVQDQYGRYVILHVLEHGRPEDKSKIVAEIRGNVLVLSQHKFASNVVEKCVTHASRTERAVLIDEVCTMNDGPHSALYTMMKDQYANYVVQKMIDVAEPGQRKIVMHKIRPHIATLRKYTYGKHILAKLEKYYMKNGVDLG
# In short: as §1
# [3] = molecular target: PUM1 PUF domain R5-PHL (Homo sapiens, UniProt Q14671 828-1176, C1007P;R1008H;Q1011L)
# In short: as §1
# [4] = molecular target: PUM1 PUF domain R8-RHS (Homo sapiens, UniProt Q14671 828-1176, N1122R;Y1123H;Q1126S)
# In short: as §1
# [5] = molecular target: PUM1 PUF domain R5-RCG (Homo sapiens, UniProt Q14671 828-1176, C1007R;R1008C;Q1011G)
# In short: as §1
# [6] = molecular target: PUM1 PUF domain R5-NSC (Homo sapiens, UniProt Q14671 828-1176, C1007N;R1008S;Q1011C)
# In short: as §1
# [7] = molecular target: PUM1 PUF domain R4-HNA (Homo sapiens, UniProt Q14671 828-1176, N971H;H972N;Q975A)
# In short: as §1
# [8] = molecular target: T2, PUM1 PUF domain R6-KWT (Homo sapiens, UniProt Q14671 828-1176, N1043K;Y1044W;Q1047T)
# T2 sequence: T1 sequence with R216K, Y217W, L220T
# In short: as §1
# [9] = molecular target: PUM1 PUF domain R5-RMM (Homo sapiens, UniProt Q14671 828-1176, C1007R;R1008M;Q1011M)
# In short: as §1
# [10] = molecular target: PUM1 PUF domain R8-HWD (Homo sapiens, UniProt Q14671 828-1176, N1122H;Y1123W;Q1126D)
# In short: as §1
sequence,measurement,setting,value
GGCUAGAACUAGUGGAUCCCCCGGCGCCCGGCGGCUCGAGCCCGGGUAAGUGUAAAUAGUCUGCAUGCCGCCGGGCGCCAUGCCUGCAGGUCGACUCUAGAAAACAUG,binding signal,[1],2.59 log2 enrichment (interaction score)
same,binding signal,[2],2.68 log2 enrichment (interaction score)
same,binding signal,[3],4.35 log2 enrichment (interaction score)
same,binding signal,[4],3.91 log2 enrichment (interaction score)
GGCUAGAACUAGUGGAUCCCCCGGCGCCCGGCGGCUCGAGCCCGGGUAAGUGUUAAUAGUCUGCAUGCCGCCGGGCGCCAUGCCUGCAGGUCGACUCUAGAAAACAUG,binding signal,[5],3.29 log2 enrichment (interaction score)
same,binding signal,[6],4.07 log2 enrichment (interaction score)
same,binding signal,[3],4.46 log2 enrichment (interaction score)
GGCUAGAACUAGUGGAUCCCCCGGCGCCCGGCGGCUCGAGCCCGGGUAAGUGUACAUAGUCUGCAUGCCGCCGGGCGCCAUGCCUGCAGGUCGACUCUAGAAAACAUG,binding signal,[7],2.26 log2 enrichment (interaction score)
GGCUAGAACUAGUGGAUCCCCCGGCGCCCGGCGGCUCGAGCCCGGGUAAGUGCAAAUAGUCUGCAUGCCGCCGGGCGCCAUGCCUGCAGGUCGACUCUAGAAAACAUG,binding signal,[8],3.77 log2 enrichment (interaction score)
GGCUAGAACUAGUGGAUCCCCCGGCGCCCGGCGGCUCGAGCCCGGGUAAGUGUAUAUAGUCUGCAUGCCGCCGGGCGCCAUGCCUGCAGGUCGACUCUAGAAAACAUG,binding signal,[7],4.72 log2 enrichment (interaction score)
GGCUAGAACUAGUGGAUCCCCCGGCGCCCGGCGGCUCGAGCCCGGGUAAGUGUCAAUAGUCUGCAUGCCGCCGGGCGCCAUGCCUGCAGGUCGACUCUAGAAAACAUG,binding signal,[5],3 log2 enrichment (interaction score)
same,binding signal,[9],2.73 log2 enrichment (interaction score)
GGCUAGAACUAGUGGAUCCCCCGGCGCCCGGCGGCUCGAGCCCGGGUAAGCGUAAAUAGUCUGCAUGCCGCCGGGCGCCAUGCCUGCAGGUCGACUCUAGAAAACAUG,binding signal,[10],4.23 log2 enrichment (interaction score)
same,binding signal,[4],4.15 log2 enrichment (interaction score)

# Reference: publication PMC8384837, “Expanding the binding specificity for RNA recognition by a PUF domain”
